Experiment [1] can be described thus: qHTS of pediatric cancer cell lines to identify multiple opportunities for drug repurposing: Primary screen for A673 cells (AID 1347092). Also: nearly all actives have a fitted effect of over 45% in size. Also: potency is read from the fitted curve at half-maximal effect. In short, it runs like this:
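A673 cells (500-1,000 cells/well in growth media) were pre-incubated 5 h at 37 degrees C, then exposed to compounds for 48 h. Viability was read as CellTiter-Glo luminescence; concentration-response curves came directly from the primary screen.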
In general terms: In qHTS, concentration-response curves come from the screen itself.

The nature of experiment [2]: qHTS of pediatric cancer cell lines to identify multiple opportunities for drug repurposing: Primary screen for SK-N-MC cells (AID 1347093). Also: potency is read from the fitted curve at half-maximal effect. The procedure, abridged: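 Metabolically active cells were quantified by ATP-dependent luminescence (CellTiter-Glo, 15 min at room temperature) following 48 h treatment. Cells had been plated at 500-1,000 per well and settled for 5 h beforehand.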

The nature of experiment [3]: qHTS of pediatric cancer cell lines to identify multiple opportunities for drug repurposing: Primary screen for BT-37 cells (AID 1347094). Also: potency is read from the fitted curve at half-maximal effect. In short, it runs like this:
(§1)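 CRCs from 8- or 11-point titrations (lowest final 0.59 nM NPC, 0.78 nM MIPE). Cell viability: CellTiter-Glo after 48 h incubation, 15 min room-temperature development, luminescence imaging.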

The nature of experiment [4]: qHTS of pediatric cancer cell lines to identify multiple opportunities for drug repurposing: Primary screen for NB-EBc1 cells (AID 1347095). Also: potency is read from the fitted curve at half-maximal effect. In short, it runs like this: as §1
Experiment [5] can be described thus: qHTS of pediatric cancer cell lines to identify multiple opportunities for drug repurposing: Primary screen for U-2 OS cells (AID 1347096). Also: nearly all actives have a fitted effect of over 50% in size. Also: potency is read from the fitted curve at half-maximal effect. In short, it runs like this:
(§2)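 Viability after 48 h compound treatment at 37C, 500-1,000 cells/well, read as ATP luminescence with CellTiter-Glo. Primary screens used 11-point (MIPE, 0.78 nM-46 µM) or 8-point (NPC, 0.59 nM-46 µM) final concentrations; follow-up screens used 11-point dilutions.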

The nature of experiment [6]: qHTS of pediatric cancer cell lines to identify multiple opportunities for drug repurposing: Primary screen for Saos-2 cells (AID 1347097). Also: nearly all actives have a fitted effect of over 40% in size. Also: potency is read from the fitted curve at half-maximal effect. The procedure, abridged: as §1
Experiment [7] is described as follows: qHTS of pediatric cancer cell lines to identify multiple opportunities for drug repurposing: Primary screen for SK-N-SH cells (AID 1347098). Also: nearly all actives have a fitted effect of over 65% in size. Also: potency is read from the fitted curve at half-maximal effect. The procedure, abridged:
(§3)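 Cells (500-1,000/well) rested 5 h, then received compounds for 48 h; metabolically active cells were measured by CellTiter-Glo luminescence. Final concentrations spanned up to 46 µM (MIPE, 11-point) or 0.59 nM-46 µM (NPC, 8-point) in primary screens, 11-point in follow-ups.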

Experiment [8] can be described thus: qHTS of pediatric cancer cell lines to identify multiple opportunities for drug repurposing: Primary screen for NB1643 cells (AID 1347099). Also: nearly all actives have a fitted effect of over 50% in size. Also: potency is read from the fitted curve at half-maximal effect. The procedure, abridged: as §1
Experiment [9] is described as follows: qHTS of pediatric cancer cell lines to identify multiple opportunities for drug repurposing: Primary screen for LAN-5 cells (AID 1347100). Also: potency is read from the fitted curve at half-maximal effect. The procedure, abridged:
as §2

Experiment [10] is described as follows: qHTS of pediatric cancer cell lines to identify multiple opportunities for drug repurposing: Primary screen for BT-12 cells (AID 1347101). Also: nearly all actives have a fitted effect of over 25% in size. In short, it runs like this:
as §3

Several values for one entry are separate records, joined by “and”; a condition that tells them apart may be missing. Equal values may be shown once. Results filed as inconclusive are left out. Activity calls are given as the source filed them. Calls follow the shape of the dose curve; as a rule, active = well fitted curve in the direction sought with a large enough effect; inconclusive = small, poorly fitted or top-dose-only effect, or another doubt; inactive = no such curve, though single readings can be large; an effect the other way counts as inactive or inconclusive.

In the case of `Nc1nc(=S)c2[nH]cnc2[nH]1`, the Potency in [1] was 841 nM (active) and 743 nM (active); in experiment [2], 2.99 µM (active) and 1.66 µM (active); in experiment [3], 2.46 µM (active) and 1.93 µM (active); in experiment [4], 743 nM (active); in experiment [5] it was 1.68 µM (active) and 2.35 µM (active); in experiment [6] it was 7.5 µM (active) and 4.69 µM (active). The Potency was 6.87 µM (active) and 5.41 µM (active) in experiment [7]; 2.99 µM (active) and 3.32 µM (active) in experiment [8]; 2.35 µM (active) in experiment [9].

Regarding `Nc1nc(N)nc(-c2cc(Cl)ccc2Cl)n1`, the Potency entry in experiment [1], in experiment [2], in experiment [3], in experiment [4], in [5] and in [6] was “inactive” each time. Further, the Potency result in experiment [7], in experiment [8], in [9] and in [10] was “inactive” in each case.

Consider `O=c1oc2c(O)c(O)cc3c(=O)oc4c(O)c(O)cc1c4c23`, for which the Potency entry in experiment [1], in [2], in experiment [3], in [4], in experiment [5] and in [6] was “inactive” in each case. Moreover, the Potency entry in [7], in experiment [8] and in [9] was “inactive” in each case.

As to `CO[C@@]12[C@H](COC(N)=O)C3=C(C(=O)C(C)=C(N)C3=O)N1C[C@@H]1N[C@@H]12`, the Potency in experiment [1] is 1.33 µM (active) and 1.18 µM (active); in [2], 266 nM (active) and 743 nM (active); in [3], 347 nM (active) and 1.72 µM (active); in experiment [4], 335 nM (active) and 9.35 µM (active); in [7], 1.72 µM (active) and 8.57 µM (active); in [8], 1.33 µM (active). Also, the Potency in [9] is 335 nM (active) and 1.05 µM (active). Also, the Potency result in experiment [5] and in experiment [6] was “inactive” each time.

Consider `OC(Cn1cncn1)(Cn1cncn1)c1ccc(F)cc1F`, for which the Potency result in experiment [1], in [2], in [3], in [4], in experiment [5] and in [6] was “inactive” in each case. The Potency entry in experiment [7], in [8] and in [9] was “inactive” each time.

With `CCN(C)C(=O)Oc1cccc([C@H](C)N(C)C)c1`, the Potency entry in experiment [1], in experiment [2], in [3], in experiment [4], in [5] and in experiment [6] was “inactive” each time. In addition, the Potency result in [7], in experiment [8] and in [9] was “inactive” each time.

In the case of `C[C@]12C=CC(=O)C=C1CC[C@@H]1[C@@H]2C(=O)C[C@@]2(C)[C@H]1CC[C@]2(O)C(=O)CO`, the Potency entry in experiment [1], in experiment [2], in experiment [3], in experiment [4], in [5] and in [6] was “inactive” throughout. Besides, the Potency result in [7], in [8], in experiment [9] and in experiment [10] was “inactive” in each case.

In the case of `CC1=NN(c2ccccc2)C(=O)C1`, the Potency result in experiment [1], in experiment [2], in [3], in experiment [4], in [5] and in [6] was “inactive” each time. The Potency result in [7] and in [8] was “inactive” each time.

Consider `CCn1cc(C(=O)O)c(=O)c2cc(F)c(N3CCNCC3)cc21`, for which the Potency entry in experiment [1], in experiment [2], in [3], in experiment [4], in experiment [5] and in experiment [6] was “inactive” throughout. In addition, the Potency entry in experiment [7] and in experiment [8] was “inactive” throughout.

Turning to `O=C(O)c1cn(C2CC2)c2cc(N3CCNCC3)c(F)cc2c1=O`, the Potency result in [1], in experiment [2], in [3], in [4], in experiment [5] and in [6] was “inactive” in each case. The Potency entry in experiment [7], in [8] and in experiment [9] was “inactive” throughout.

As for `CCN(CC)CC#CCOC(=O)C(O)(c1ccccc1)C1CCCCC1` (centres undefined), the Potency result in experiment [1], in experiment [2], in experiment [3], in [4], in experiment [5] and in experiment [6] was “inactive” throughout. The Potency result in experiment [7] and in [8] was “inactive” each time.

In the case of `CNS(=O)(=O)Cc1ccc2[nH]cc(CCN(C)C)c2c1`, the Potency result in experiment [1], in [2], in experiment [3], in experiment [4], in experiment [5] and in experiment [6] was “inactive” throughout. Moreover, the Potency entry in experiment [7], in experiment [8] and in experiment [9] was “inactive” in each case.

With `CC(N)C12CC3CC(CC(C3)C1)C2` (centres undefined), the Potency result in [1], in experiment [2], in experiment [3], in experiment [4], in experiment [5] and in experiment [6] was “inactive” in each case. Also, the Potency entry in [7], in experiment [8], in [9] and in [10] was “inactive” in each case.

On to `CN(C)CCc1c[nH]c2ccc(C[C@H]3COC(=O)N3)cc12`, for which the Potency result in experiment [1], in [2], in experiment [3], in [4], in [5] and in experiment [6] was “inactive” in each case. In addition, the Potency entry in experiment [7], in experiment [8] and in [9] was “inactive” throughout.

As for `CCCc1cc(C(N)=S)ccn1`, the Potency entry in experiment [1], in experiment [2], in experiment [3], in [4], in experiment [5] and in experiment [6] was “inactive” each time. Besides, the Potency entry in [7], in experiment [8], in [9] and in experiment [10] was “inactive” each time.

Regarding `C#CCN[C@@H]1CCc2ccccc21`, the Potency result in experiment [1], in experiment [2], in [3], in experiment [4], in experiment [5] and in [6] was “inactive” throughout. Besides, the Potency entry in experiment [7], in experiment [8], in experiment [9] and in [10] was “inactive” throughout.

Consider `CCC(=O)O[C@]1(C(=O)CCl)[C@@H](C)C[C@H]2[C@@H]3CCC4=CC(=O)C=C[C@]4(C)[C@@]3(F)[C@@H](O)C[C@@]21C`, for which the Potency result in experiment [1], in [3], in [4], in [5], in [6] and in experiment [7] was “inactive” throughout. Also, the Potency entry in experiment [8] and in experiment [9] was “inactive” in each case. Also, the Potency in experiment [2] was 26.6 µM (active) and 20.9 µM (active).

For `CCN1CCCC1CNC(=O)c1cc(S(N)(=O)=O)ccc1OC` (centres undefined), the Potency entry in [1], in experiment [2], in [3], in [4], in experiment [5] and in experiment [6] was “inactive” throughout. Besides, the Potency entry in experiment [7], in [8], in experiment [9] and in [10] was “inactive” in each case.

Consider `C[C@@H]1C[C@H]2[C@@H]3CCC4=CC(=O)C=C[C@]4(C)[C@@]3(Cl)[C@@H](O)C[C@]2(C)[C@@]1(OC(=O)c1ccco1)C(=O)CCl`, for which the Potency in experiment [1] was 590 nM (active); in experiment [2] it was 2.96 µM (active); in experiment [3] it was 21.7 µM (active); in [4] it was 11800 nM (active); in experiment [5] it was 14.8 µM (active); in experiment [6], 14.8 µM (active). Also, the Potency in experiment [7] was 19.2 µM (active); in [8], 2.64 µM (active); in [9], 10.5 µM (active).

These data come from PubChem BioAssay (NCATS).
